Only a selection was taken, and hits are over-represented in it overall.
GC-B act: GC-B (human) receptor activation | activation, % at 10 µM | hit rate 0.11% among 370,000 | HEK293-GC-B cells, CNP EC30, cGMP TR-FRET; 0% at EC30 CNP, 100% saturating CNP | P20594 | AID 1920062;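 active means activation at 10 µM reaching about 35% in either raw or pattern-adjusted values, limit read from the data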
HDAC3 inhib: human HDAC3 inhibition; AID 2718; recombinant HDAC3, fluorogenic peptide/trypsin coupled, fluorescence; hit rate 0.15% among 320,000; O15379; inhibition, % at 8.3 µM; in the data active means inhibition above about 26%, passing the limit was not always enough; inconclusive means no clear call, values can overlap the other calls
ALR inh: human ALR oxidase inhibition via reduced H2O2. P55789. purified ALR, DTT oxidation, H2O2 HRP-luminol luminescence. inhibition, % (concentration not given with the values). hit rate 3.8% among 290,000. AID 485317;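 active means mean replicate inhibition above about 79%, with every replicate also reaching it, limit read from the data; inconclusive means only one of the two criteria met; inactive means mean below limit and not every replicate reaching it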
NPR1 activator: GC-A (human) enzyme activation | HEK293 GC-A cells, cGMP TR-FRET, EC30 ANP; 0% at EC30 ANP, 100% saturating ANP | P16066 | activation, % at 10 µM | hit rate 0.14% among 370,000; in the data active means activation above about 40%
Of the large screens only hits and unclear results are named; the others gave an inactive call.

C#CCOCCOCCOCCNc1nc(N2CCN(C(=O)CCCCCCCCCCNC(=O)[C@H](CCCCN)n3cc(C[C@@H](C)CC)nn3)CC2)nc(N2CCN(C(=O)CCCCCCCCCCNC(=O)[C@H](CCCCN)n3cc(C[C@@H](C)CC)nn3)CC2)n1	HDAC3 inhib 53.3 (no result: GC-B act, NPR1 activator)
COc1ccc(-c2cnc(OC(C)(C)C)nc2OC(C)(C)C)cc1OC	none
CCOC(=O)c1c(-c2ccc(C)o2)csc1NC(=S)NC(=O)c1ccccc1Br	GC-B act 37.1
C/C(=N\NC(=O)c1cccc(N/N=C(\C)c2ccncc2)c1)c1ccncc1	ALR inh 99
COc1cccc(/C=N/Nc2nc3ccccc3[nH]2)c1O	none (no result: HDAC3 inhib, ALR inh)
CC(C)C(=O)n1nc(-c2cccnc2)nc1NCc1cccs1	ALR inh 97
CC1(C)Cc2c(C#N)c(NCCc3ccccc3)nc(-c3ccco3)c2CO1	GC-B act 48
CC(=O)c1c(C)n(-c2ccc(Cl)cc2)c2ccc(O)cc12	none
Cc1cccc(-c2cccc3c4c([nH]c23)[C@@H]2C[C@H]3[C@@H](CN2CC4)[C@H](C)ON3C)c1	none (no result: HDAC3 inhib, ALR inh)
O=C(Nc1ccc(O)cc1)N1CCOCC1	ALR inh 99.0
Cc1ccc(NC(=O)CN(C)C(=O)c2cc(S(=O)(=O)N(C)C)ccc2N2CCCC2)cc1	none
COc1c(C)cc(C(=O)C2CCCN(C(=O)c3ccc4[nH]ccc4c3)C2)cc1C (centres undefined)	none
CCOc1ccc(NC(=O)C(C)SC(N)=O)cc1 (centres undefined)	ALR inh 99
CC(=O)c1cccc(NC(=O)C2Cc3c(-c4ccc5c(c4)OCO5)ccnc3O2)c1 (centres undefined)	none (no result: HDAC3 inhib, ALR inh)
O=C1NC(=O)C2C1C(c1cccs1)NN2Cc1ccccc1 (centres undefined)	ALR inh 97.9
COCCNC(=S)N(C)[C@H]1C[C@H]2c3cc(-c4ccccc4)ccc3CCN2C(=O)[C@H]1[C@H](C)O	none (no result: HDAC3 inhib, ALR inh)
C=CCN1c2ccccc2[C@]23C[C@@H](C(=O)OC)N(C(=O)c4cccs4)C2=NC(C(=O)OC)=C(C(=O)OC)[C@H]13	none
CS(=O)(=O)n1nc(OC(=O)c2cccc3ccccc23)cc1N	none
O=C(Nc1ccncc1)c1ccc2ncsc2c1	ALR inh 98.3
CCOC(=O)[C@]12CCC=C1N(Cc1ccco1)C(=O)[C@H](CC(=O)N1CCCCC1)C2	none (no result: HDAC3 inhib, ALR inh)
CCOc1ccc(OCCC(=O)OCC(=O)NCc2ccccc2)cc1	none
Cc1ccc(O)c(C(C)c2c[nH]c3ccccc23)c1 (centres undefined)	none (no result: HDAC3 inhib, ALR inh)
CC(C)N(C(=O)[C@H]1CC(CC(=O)NCCCn2ccnc2)C(=O)N2CCc3c([nH]c4ccccc34)[C@]12C)C(C)C (some centres undefined)	none
N#CC1(C#N)OC12CCS(=O)(=O)c1ccccc12 (centres undefined)	none (no result: HDAC3 inhib, ALR inh)
CCN(CC(=O)NC(C)(C)C)C(=O)c1ccc2c(c1)S(=O)(=O)c1ccccc1C2=O	none
CCOC(=O)[C@@H]1[C@H]2COc3ccccc3[C@H]2N2C(=O)N(c3ccc(Br)cc3)C(=O)[C@]12C	none
COc1ccc(NC2CCCN(C(=O)c3ccccc3C(F)(F)F)C2)cc1 (centres undefined)	ALR inh 99
O=C(O)/C=C\C(=O)Nc1ccc(N2CCN(c3ccc(Cl)cc3)CC2)cc1	ALR inh 98.5
COC(=O)NCC(c1ccco1)N1CCN(c2ccccc2)CC1 (centres undefined)	ALR inh 96.4
NC(=O)N/N=C/c1sc(N2CCCCC2)nc1-c1cccs1	ALR inh 97
CCn1c(SCC(=O)c2ccccc2)nnc1-c1cccnc1	ALR inh 91.0
CC(C)c1ccc(SCc2noc(C(=O)NCC3CCCO3)c2C(=O)O)cc1 (centres undefined)	ALR inh 96.9
CSC1=NCCN1C(=O)Cc1ccc(F)cc1	none
C[C@@]12CC(=O)NC1N(C(=O)c1cccc(C(F)(F)F)c1)C(c1ccccc1OC(=O)c1cccc(C(F)(F)F)c1)C2 (some centres undefined)	HDAC3 inhib 42
COc1cc(C[C@@H](C)[C@@H](C)Cc2ccc(O)c(OC)c2)ccc1O	none
Oc1cc(O)cc(-c2cc3ccc(O)cc3o2)c1	ALR inh 99.0
O=C(NCCN1CCOCC1)c1cccc(NS(=O)(=O)c2ccc(Br)cc2)c1	none (no result: HDAC3 inhib, ALR inh)
COc1ccccc1OC(=O)CCN1c2ccccc2Sc2ccccc21	ALR inh 88
CC(C)c1ccc(NC2CCCN(C(=O)c3cccs3)C2)cc1 (centres undefined)	ALR inh 99
CCCn1nc(NS(=O)(=O)c2cccc3nonc23)c2cc3cccc(C)c3nc21	ALR inh 97
COC(=O)[C@]12C[C@H](CC(=O)N3CCCC3)C(=O)N(Cc3ccco3)C1=C[C@H](C1CCCC1)O[C@@H]2C	none (no result: HDAC3 inhib, ALR inh)
COc1cc(/C=C/C(=O)OCC(=O)N2CCC(Cc3ccccc3)CC2)ccc1O	none
C=CCC1NS(=O)(=O)O[C@H](CCCC)[C@@H]1O (some centres undefined)	none
Cc1noc(C)c1S(=O)(=O)NCc1ccc(CN(C)C)cc1	none
CC(C)(C)c1ccc(/C=C2\SC(=O)N(CCNC(=O)c3cccc(S(=O)(=O)N4CCOCC4)c3)C2=O)cc1	none (no result: GC-B act, NPR1 activator)
COc1ccc(N2CCN(C3CCCN(C(=O)c4cccc(C)n4)C3)CC2)cc1 (centres undefined)	none

Screening data deposited in PubChem BioAssay by several laboratories.
